# Source: ChEMBL document CHEMBL1961873, “Compounds: GSK PKIS; Assays: Nanosyn kinase panel” (2012)
# How the values were obtained:
# [1] = target: Tyrosine-protein kinase receptor UFO (Homo sapiens) (UniProt P30530); settings: at 1 µM
# [2] = target: Tyrosine-protein kinase Blk (Homo sapiens) (UniProt P51451); settings: at 0.1 µM
# [3] = target: Tyrosine-protein kinase Blk (Homo sapiens) (UniProt P51451); settings: at 1 µM
# [4] = target: T1, Cytoplasmic tyrosine-protein kinase BMX (Homo sapiens) (UniProt P51813); settings: at 0.1 µM
# T1 sequence (whole entry): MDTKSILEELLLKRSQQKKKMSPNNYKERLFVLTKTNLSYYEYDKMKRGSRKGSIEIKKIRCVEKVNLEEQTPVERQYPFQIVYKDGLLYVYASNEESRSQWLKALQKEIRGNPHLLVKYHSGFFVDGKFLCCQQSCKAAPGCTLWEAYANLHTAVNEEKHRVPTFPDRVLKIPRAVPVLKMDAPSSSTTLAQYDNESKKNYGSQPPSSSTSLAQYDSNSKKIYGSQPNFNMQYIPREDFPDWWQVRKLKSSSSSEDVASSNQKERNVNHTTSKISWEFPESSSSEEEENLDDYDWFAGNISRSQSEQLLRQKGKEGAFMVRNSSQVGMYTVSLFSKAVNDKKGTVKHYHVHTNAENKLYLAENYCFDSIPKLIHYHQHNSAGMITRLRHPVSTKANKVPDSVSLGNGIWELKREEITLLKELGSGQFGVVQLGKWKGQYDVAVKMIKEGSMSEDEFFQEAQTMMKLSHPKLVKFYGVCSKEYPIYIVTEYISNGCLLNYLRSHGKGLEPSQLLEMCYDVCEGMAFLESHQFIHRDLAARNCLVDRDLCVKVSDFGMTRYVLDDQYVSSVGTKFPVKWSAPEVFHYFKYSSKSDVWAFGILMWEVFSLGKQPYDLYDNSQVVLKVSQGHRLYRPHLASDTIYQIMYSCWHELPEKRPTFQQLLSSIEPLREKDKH
# [5] = target: T1, Cytoplasmic tyrosine-protein kinase BMX (Homo sapiens); settings: at 1 µM
# [6] = target: Protein-tyrosine kinase 6 (Homo sapiens) (UniProt Q13882); settings: at 0.1 µM
# Chain of Protein-tyrosine kinase 6 (Homo sapiens) (Q13882 whole entry, looked up): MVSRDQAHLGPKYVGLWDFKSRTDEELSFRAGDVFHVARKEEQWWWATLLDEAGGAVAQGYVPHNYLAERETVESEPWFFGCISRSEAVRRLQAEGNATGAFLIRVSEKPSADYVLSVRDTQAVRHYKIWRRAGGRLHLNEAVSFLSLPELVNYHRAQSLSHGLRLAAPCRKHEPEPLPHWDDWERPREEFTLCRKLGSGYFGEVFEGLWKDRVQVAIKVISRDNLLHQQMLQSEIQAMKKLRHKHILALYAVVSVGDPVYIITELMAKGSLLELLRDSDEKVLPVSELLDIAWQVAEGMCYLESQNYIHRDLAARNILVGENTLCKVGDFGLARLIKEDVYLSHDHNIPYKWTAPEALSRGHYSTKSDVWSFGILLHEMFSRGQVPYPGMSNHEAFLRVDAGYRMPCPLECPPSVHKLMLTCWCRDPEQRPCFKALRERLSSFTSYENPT
# [7] = target: Protein-tyrosine kinase 6 (Homo sapiens) (UniProt Q13882); settings: at 1 µM
# [8] = target: Tyrosine-protein kinase BTK (Homo sapiens) (UniProt Q06187); settings: at 0.1 µM
# Chain of Tyrosine-protein kinase BTK (Homo sapiens) (Q06187 whole entry): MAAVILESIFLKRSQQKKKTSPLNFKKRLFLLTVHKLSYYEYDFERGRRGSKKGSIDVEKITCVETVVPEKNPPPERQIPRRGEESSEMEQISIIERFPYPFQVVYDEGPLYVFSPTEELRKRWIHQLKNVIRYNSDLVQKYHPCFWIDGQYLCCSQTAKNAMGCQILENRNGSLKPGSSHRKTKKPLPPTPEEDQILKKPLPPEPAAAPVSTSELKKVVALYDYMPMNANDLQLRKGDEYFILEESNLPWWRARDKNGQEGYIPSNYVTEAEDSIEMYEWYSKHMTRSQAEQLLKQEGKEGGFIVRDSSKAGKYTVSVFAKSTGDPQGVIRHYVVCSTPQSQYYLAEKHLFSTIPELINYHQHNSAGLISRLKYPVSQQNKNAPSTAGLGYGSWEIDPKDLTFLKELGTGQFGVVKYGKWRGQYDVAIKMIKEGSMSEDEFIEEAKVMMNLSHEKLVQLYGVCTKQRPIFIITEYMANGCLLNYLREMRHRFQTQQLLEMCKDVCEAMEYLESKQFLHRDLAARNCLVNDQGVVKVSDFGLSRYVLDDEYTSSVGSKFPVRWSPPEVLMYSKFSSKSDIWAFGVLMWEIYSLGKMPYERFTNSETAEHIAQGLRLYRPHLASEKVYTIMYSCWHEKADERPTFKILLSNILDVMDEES
# [9] = target: Tyrosine-protein kinase BTK (Homo sapiens) (UniProt Q06187); settings: at 1 µM
# [10] = target: Tyrosine-protein kinase CSK (Homo sapiens) (UniProt P41240); settings: at 0.1 µM;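 also: value given is the averaged percent inhibition of CSK kinase activity, from the GSK PKIS kinase inhibitor set screening panel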
# Chain of Tyrosine-protein kinase CSK (Homo sapiens) (P41240 2-450 limits assumed): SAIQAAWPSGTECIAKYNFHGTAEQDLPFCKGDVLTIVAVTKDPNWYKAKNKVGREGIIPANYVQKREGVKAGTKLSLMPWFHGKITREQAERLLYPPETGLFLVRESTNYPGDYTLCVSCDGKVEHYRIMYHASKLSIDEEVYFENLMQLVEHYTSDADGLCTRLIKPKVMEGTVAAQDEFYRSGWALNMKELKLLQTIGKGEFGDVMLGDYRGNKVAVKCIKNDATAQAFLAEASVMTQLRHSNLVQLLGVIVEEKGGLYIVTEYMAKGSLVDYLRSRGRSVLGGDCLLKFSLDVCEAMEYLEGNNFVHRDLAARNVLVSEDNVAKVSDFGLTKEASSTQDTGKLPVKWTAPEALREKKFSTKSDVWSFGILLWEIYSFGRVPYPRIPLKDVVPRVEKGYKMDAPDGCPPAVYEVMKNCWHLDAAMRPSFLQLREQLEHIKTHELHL
# Chain of Tyrosine-protein kinase Blk (Homo sapiens) (P51451 2-505 limits assumed): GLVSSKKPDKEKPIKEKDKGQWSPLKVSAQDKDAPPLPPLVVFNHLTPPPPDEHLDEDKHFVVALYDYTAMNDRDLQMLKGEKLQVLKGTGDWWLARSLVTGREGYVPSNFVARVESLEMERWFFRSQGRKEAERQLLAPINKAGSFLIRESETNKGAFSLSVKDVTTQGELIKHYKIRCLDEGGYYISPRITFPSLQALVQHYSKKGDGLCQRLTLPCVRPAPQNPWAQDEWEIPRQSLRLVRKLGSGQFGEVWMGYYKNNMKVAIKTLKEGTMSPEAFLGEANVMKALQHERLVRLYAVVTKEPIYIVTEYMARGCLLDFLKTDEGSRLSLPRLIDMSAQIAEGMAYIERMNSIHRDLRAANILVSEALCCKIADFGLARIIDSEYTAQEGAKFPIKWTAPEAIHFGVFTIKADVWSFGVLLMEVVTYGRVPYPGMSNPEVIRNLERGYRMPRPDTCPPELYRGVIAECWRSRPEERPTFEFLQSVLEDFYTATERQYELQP
# Chain of Tyrosine-protein kinase receptor UFO (Homo sapiens) (P30530 whole entry): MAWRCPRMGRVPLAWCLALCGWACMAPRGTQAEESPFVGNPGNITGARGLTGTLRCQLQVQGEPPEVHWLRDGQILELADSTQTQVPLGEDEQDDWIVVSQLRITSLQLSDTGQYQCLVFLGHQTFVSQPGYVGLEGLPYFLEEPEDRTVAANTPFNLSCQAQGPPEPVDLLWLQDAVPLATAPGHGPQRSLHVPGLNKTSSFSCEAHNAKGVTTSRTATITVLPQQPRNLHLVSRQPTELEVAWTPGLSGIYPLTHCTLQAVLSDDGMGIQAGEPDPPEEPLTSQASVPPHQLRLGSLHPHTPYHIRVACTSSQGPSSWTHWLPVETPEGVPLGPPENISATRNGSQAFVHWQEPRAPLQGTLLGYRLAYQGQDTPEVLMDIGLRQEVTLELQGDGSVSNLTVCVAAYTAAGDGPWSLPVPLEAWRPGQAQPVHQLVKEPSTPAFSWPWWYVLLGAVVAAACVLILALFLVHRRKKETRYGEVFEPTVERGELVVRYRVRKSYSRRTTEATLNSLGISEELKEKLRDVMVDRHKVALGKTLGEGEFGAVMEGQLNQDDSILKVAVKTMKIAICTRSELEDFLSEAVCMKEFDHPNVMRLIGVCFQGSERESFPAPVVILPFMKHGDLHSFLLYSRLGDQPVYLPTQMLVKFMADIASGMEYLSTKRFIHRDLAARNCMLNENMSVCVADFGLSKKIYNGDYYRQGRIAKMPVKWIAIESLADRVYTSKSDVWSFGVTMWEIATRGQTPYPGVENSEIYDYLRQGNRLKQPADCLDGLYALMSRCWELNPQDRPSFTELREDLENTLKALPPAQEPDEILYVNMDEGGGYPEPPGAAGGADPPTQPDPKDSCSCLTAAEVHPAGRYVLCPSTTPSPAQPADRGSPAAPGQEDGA
Compound,inhibition [1],inhibition [2],inhibition [3],inhibition [4],inhibition [5],inhibition [6],inhibition [7],inhibition [8],inhibition [9],inhibition [10]
COc1ccc2c(-c3ccnc(Nc4cccc(OC(F)(F)F)c4)n3)cnn2n1,-4.65%,3.16%,4.41%,0.75%,8.05%,7.26%,7.21%,1.66%,2.02%,8.18%
CCn1c(-c2nonc2N)nc2c(C#CC(C)(C)O)ncc(OC3CCNCC3)c21,-4.23%,2.38%,3.31%,3.84%,7.52%,1.28%,1.62%,0.17%,0.56%,3.49%
c1cc(-c2cnn3nc(N4CCOCC4)ccc23)nc(NC2CC2)n1,-5.65%,2.34%,7.51%,0.89%,2.31%,6.35%,7.89%,1.63%,2.33%,10.8%
O=C(Nc1n[nH]c2cc(-c3ccc(F)cc3)ccc12)C1CC1,-2.92%,1.55%,7.03%,0.57%,5.89%,3.22%,2.76%,-1.4%,-0.88%,3.39%
COc1ccc(-c2nn3ncccc3c2-c2ccnc(Nc3ccc4c(c3)OCCO4)n2)cc1,8.45%,5.51%,39.5%,0.12%,8.65%,12%,67.5%,0.65%,3.53%,-0.27%
c1ccc(-c2nc3n(c2-c2ccc4c(c2)OCO4)CCC3)nc1,-5.46%,0.54%,3.25%,-1.29%,1%,0.9%,2.26%,-0.42%,-1.35%,1.01%
COc1ccc2[nH]c3c4[nH]c5ccc(OC)cc5c4c4c(c3c2c1)C(=O)NC4=O,40%,6.14%,36.5%,-2.69%,16.6%,6.37%,19.6%,0.07%,8.32%,4.3%
O=C(O[C@H]1CN[C@H](C#Cc2cc3ncnc(Nc4ccc(Cc5ccccc5)cc4)c3s2)C1)N1CCOCC1,-7.04%,5.97%,48.5%,1.38%,4.65%,-0.08%,18.2%,-0.44%,1.44%,-1.2%
NS(=O)(=O)c1ccc(Nc2ncc(-c3ccccc3)o2)cc1,-3.58%,2.41%,4.76%,0.13%,5.05%,4.11%,4.41%,0%,1.06%,6.51%
Cc1cccc(Nc2ncc(-c3ccccc3)o2)c1,-3.9%,3.13%,6.39%,4.13%,6.25%,2.06%,0.15%,0.69%,1.31%,1.12%
CCN1CCC(CC(=O)Nc2n[nH]c3nnc(-c4cccc(F)c4F)cc23)CC1,0.83%,3.37%,3.76%,1.54%,1.09%,2.53%,1.16%,0.54%,1.15%,-1.69%
COc1cc(Nc2nccc(Nc3ccc4c(C)n[nH]c4c3)n2)cc(OC)c1OC,1.16%,12.7%,69.3%,17.5%,64.8%,11.1%,55.4%,7.82%,34.9%,21%
CN(C)CCOc1ccc(-c2nc(-c3ccncc3)c(-c3ccc4c(c3)CC/C4=N\O)[nH]2)cc1,-4.92%,2.07%,6.18%,2.12%,3.36%,4.89%,12.4%,0.76%,1.19%,6.25%
COc1cc2ncn(-c3cc(OCc4ccccc4C(F)(F)F)c(C(=O)N(C)C)s3)c2cc1OC,1.68%,0.87%,7.34%,3.03%,3.07%,-0.28%,-0.8%,-1.28%,-0.85%,-1.4%
CCCN1CCC(c2ccc(Nc3nc(Nc4cc(F)ccc4C(N)=O)c4cc[nH]c4n3)c(OC)c2)CC1,66%,3.5%,8.52%,3.68%,6.36%,13.5%,64.8%,-1.53%,-1.71%,1.38%
[O-][S+]1CCN(Cc2ccc(-c3ccc4ncnc(Nc5ccc(OCc6cccc(F)c6)c(Cl)c5)c4c3)o2)CC1,-4.13%,1.74%,7.66%,7.13%,7.73%,4.81%,7.3%,-0.42%,0.99%,6.74%
CN1CCC(n2cnc(-c3ccc(F)cc3)c2-c2ccnc(Nc3ccccc3)n2)CC1,-1.45%,2.74%,7.18%,6.66%,5.4%,2.56%,13.2%,-0.86%,1.25%,5.97%
